Source: the supplement of paper PMC3334620
In all, about 33,000 sequences were measured (“E-score (-0.5 to 0.5)”: median about -0.054, highest 2% from about 0.39 on). The entries come from a sample that favours the highest values as a whole.

What follows are sequences tested against Ylr278c (UniProt Q05854) (assay: PBM E-score (8-mer binding enrichment) (E-score (-0.5 to 0.5)); higher = stronger / more preferred TF binding). Conditions: protein concentration: 200 nM; construct: GST-DNA-binding domain.
UniProt Q05854, sequence (Q05854 whole entry, the tested form may be a part): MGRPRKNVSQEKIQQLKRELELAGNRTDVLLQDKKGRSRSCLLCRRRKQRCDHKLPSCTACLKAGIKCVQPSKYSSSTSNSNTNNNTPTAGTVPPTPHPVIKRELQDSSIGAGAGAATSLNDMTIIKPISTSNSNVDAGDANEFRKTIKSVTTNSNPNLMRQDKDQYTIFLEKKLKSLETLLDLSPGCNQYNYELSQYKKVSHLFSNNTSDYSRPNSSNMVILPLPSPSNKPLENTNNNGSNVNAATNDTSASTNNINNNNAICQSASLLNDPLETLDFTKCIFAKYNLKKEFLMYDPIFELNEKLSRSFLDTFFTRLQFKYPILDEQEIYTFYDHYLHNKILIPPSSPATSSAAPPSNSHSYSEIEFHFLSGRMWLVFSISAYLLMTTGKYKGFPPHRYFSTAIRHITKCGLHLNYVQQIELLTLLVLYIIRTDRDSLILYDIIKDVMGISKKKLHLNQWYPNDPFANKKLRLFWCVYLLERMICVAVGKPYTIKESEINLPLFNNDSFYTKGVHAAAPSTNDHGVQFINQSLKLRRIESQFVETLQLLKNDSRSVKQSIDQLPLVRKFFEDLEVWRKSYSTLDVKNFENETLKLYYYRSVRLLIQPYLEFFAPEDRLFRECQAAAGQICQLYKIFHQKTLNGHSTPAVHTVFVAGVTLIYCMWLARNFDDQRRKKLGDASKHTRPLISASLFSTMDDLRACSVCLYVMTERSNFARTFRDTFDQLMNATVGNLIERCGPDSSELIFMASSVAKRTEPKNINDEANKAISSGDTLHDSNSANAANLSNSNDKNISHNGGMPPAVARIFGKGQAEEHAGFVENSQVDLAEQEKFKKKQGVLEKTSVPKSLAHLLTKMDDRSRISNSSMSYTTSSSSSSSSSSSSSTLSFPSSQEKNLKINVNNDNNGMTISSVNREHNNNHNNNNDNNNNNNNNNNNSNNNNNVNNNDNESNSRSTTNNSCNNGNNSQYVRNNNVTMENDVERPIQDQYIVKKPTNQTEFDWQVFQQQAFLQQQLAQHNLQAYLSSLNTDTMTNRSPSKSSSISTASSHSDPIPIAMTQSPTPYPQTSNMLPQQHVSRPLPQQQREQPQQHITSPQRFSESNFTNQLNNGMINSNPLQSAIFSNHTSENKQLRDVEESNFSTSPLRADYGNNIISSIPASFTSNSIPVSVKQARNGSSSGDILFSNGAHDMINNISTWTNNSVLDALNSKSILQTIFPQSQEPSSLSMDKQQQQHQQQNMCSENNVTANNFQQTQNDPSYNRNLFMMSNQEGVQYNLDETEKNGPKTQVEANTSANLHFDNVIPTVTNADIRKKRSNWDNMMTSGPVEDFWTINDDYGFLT
Description: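 Universal 'all 10-mer' protein binding microarrays (Agilent AMADID 015681) probed with GST-tagged S. cerevisiae TFs (full-length or DBD) made by in vitro transcription/translation (PURExpress), about 100-200 nM. Bound TF was detected with fluorescent anti-GST. Each ungapped 8-mer (which stands for itself and its reverse complement) is scored by the PBM enrichment score (E-score), a modified Wilcoxon-Mann-Whitney statistic from -0.5 to +0.5, computed with the Universal PBM Analysis Suite. Scale: above 0.35 generally sequence-specific binding.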

Going from GGCGACGA to AAAGCCTA, the “PBM E-score” value falls from -0.172 to -0.184.

Going from ATCTAACG to CGGCTGGA, the “PBM E-score” value falls from 0.0888 to 0.0769.

First: GGGATGAC
Second: CAGCGGAA
The “PBM E-score” value of the first is lower: 0.0341 for the first, 0.359 for the second.

Going from CCGCGGAC to GCGCGGAC, the “PBM E-score” value falls from 0.429 to 0.294.

Going from CCGCGGAG to CCGCGGGC, the “PBM E-score” value falls from 0.449 to 0.367.

First: AAGCGGAG
Second: CAGCGGAC
The “PBM E-score” value of the first is higher: 0.355 for the first, 0.257 for the second.

Going from CCGCGGGA to CCGCGGCG, the “PBM E-score” value falls from 0.393 to 0.364.

Compared with GCGCGGGA, CAGCGGAG is higher in “PBM E-score” value: 0.248 for the first, 0.408 for the second.

Compared with CCGCGCAG, GCTTCTAC is lower in “PBM E-score” value: 0.274 for the first, -0.123 for the second.

Compared with ATTAGGGA, CCTGAAGA is lower in “PBM E-score” value: -0.0669 for the first, -0.0995 for the second.

Compared with CCATAGGG, CTTTACAC is higher in “PBM E-score” value: -0.154 for the first, 0.022 for the second.

Compared with ACCAGGAT, TCGCGGAA is higher in “PBM E-score” value: -0.0342 for the first, 0.342 for the second.

First: CCGCGGAA
Second: ACGCGGAT
The “PBM E-score” value of the first is higher: 0.414 for the first, 0.23 for the second.

Going from GCGCGGAA to ACGCGGAG, the “PBM E-score” value rises from 0.387 to 0.421.

Compared with ACGCGGAC, AATTAGCT is lower in “PBM E-score” value: 0.342 for the first, 0.0507 for the second.

First: AAGCCGTG
Second: GCCTTTAC
The “PBM E-score” value of the first is higher: 0.00789 for the first, -0.0652 for the second.

Going from ACTCCTTA to ATTCCGTC, the “PBM E-score” value rises from -0.0802 to 0.362.

Compared with CCTCCGTC, AGTCCGTG is lower in “PBM E-score” value: 0.351 for the first, 0.343 for the second.

First: ACTCCGTG
Second: GCTCCGTA
The “PBM E-score” value of the first is higher: 0.449 for the first, 0.405 for the second.

Going from ACACCGTA to GCTCCATA, the “PBM E-score” value falls from 0.102 to -0.175.

First: AATCCGTG
Second: ACTCCGTA
The “PBM E-score” value of the first is lower: 0.26 for the first, 0.443 for the second.

First: CCTCCGTA
Second: ACTCCGTC
The “PBM E-score” value of the first is lower: 0.37 for the first, 0.459 for the second.

Compared with GCTGGAGA, GGCACTAC is higher in “PBM E-score” value: -0.271 for the first, -0.0733 for the second.

Compared with CCTGATCG, CGGAGTGA is higher in “PBM E-score” value: -0.0211 for the first, 0.459 for the second.

Going from CTGAGTGC to CGGAGTGC, the “PBM E-score” value rises from -0.133 to 0.438.

First: GGGAGTGA
Second: AGGAGTGC
The “PBM E-score” value of the first is higher: 0.0441 for the first, -0.139 for the second.

First: AGGAGTGA
Second: GACCATGA
The “PBM E-score” value of the first is lower: -0.0619 for the first, 0.0081 for the second.

Going from CCTTCTGC to ATGTTAGC, the “PBM E-score” value rises from -0.136 to -0.0158.

Compared with AAGACGCA, GTCAACAA is lower in “PBM E-score” value: -0.074 for the first, -0.23 for the second.

Going from AGCTCCCG to AGCTCCTG, the “PBM E-score” value falls from 0.0891 to -0.0626.

First: AGCTCCAA
Second: GGCTCCAA
The “PBM E-score” value of the first is lower: -0.207 for the first, -0.0143 for the second.

Going from GGCTCCCA to AGCTCCGC, the “PBM E-score” value rises from -0.145 to 0.436.

Compared with AGCTCCAC, AGCTCCGG is higher in “PBM E-score” value: -0.0221 for the first, 0.458 for the second.

Going from AGCTCCTC to AGCTCCGA, the “PBM E-score” value rises from -0.144 to 0.47.

Going from GGCTCCGA to AGCTCCTA, the “PBM E-score” value falls from 0.393 to -0.0358.

Compared with GAGCCTCA, CGCTCCCG is higher in “PBM E-score” value: -0.171 for the first, 0.115 for the second.

Going from CACTTCAC to GTCTGTTA, the “PBM E-score” value falls from -0.0647 to -0.13.

First: TGCTCCCA
Second: AAGTCGAG
The “PBM E-score” value of the first is higher: -0.175 for the first, -0.374 for the second.

Going from CTGTCTGC to CCCAATAA, the “PBM E-score” value rises from -0.222 to -0.0977.

Compared with GGAGACTA, GCTAAGAC is lower in “PBM E-score” value: 0.0463 for the first, -0.0188 for the second.

First: CGCTCCGA
Second: CGCTCCCA
The “PBM E-score” value of the first is higher: 0.432 for the first, 0.0833 for the second.

Compared with CGCTCCGC, AACTGTGG is lower in “PBM E-score” value: 0.317 for the first, -0.0559 for the second.

First: ACTACGCT
Second: GCCGACGA
The “PBM E-score” value of the first is lower: -0.0389 for the first, 0.248 for the second.

Compared with TCCGACAA, TCCGACGA is higher in “PBM E-score” value: 0.39 for the first, 0.397 for the second.

Compared with CCCGACGA, CCCGACAA is higher in “PBM E-score” value: 0.213 for the first, 0.281 for the second.

Compared with ACCGACAA, ACCTCTGA is lower in “PBM E-score” value: 0.199 for the first, -0.0775 for the second.

First: CAAGATTG
Second: AAAATTAT
The “PBM E-score” value of the first is lower: -0.151 for the first, 0.214 for the second.

Compared with ACCCGGTA, CCCGGGAC is higher in “PBM E-score” value: 0.161 for the first, 0.394 for the second.

First: TCACGGAA
Second: TCCCGGAA
The “PBM E-score” value of the first is lower: 0.324 for the first, 0.44 for the second.

First: ACCCGGAA
Second: ACCCGGTC
The “PBM E-score” value of the first is higher: 0.394 for the first, 0.202 for the second.

Compared with ACCCGGCA, CCGGGGAC is higher in “PBM E-score” value: 0.174 for the first, 0.242 for the second.

Compared with ACCCGGGC, TCCCGGCA is higher in “PBM E-score” value: 0.273 for the first, 0.333 for the second.

Compared with GCCGGGAC, ACCCGGAC is higher in “PBM E-score” value: 0.255 for the first, 0.396 for the second.

Compared with CCCCTAAC, GAAATCGC is higher in “PBM E-score” value: -0.141 for the first, 0.214 for the second.

First: AACTGGCC
Second: GTGCCTTA
The “PBM E-score” value of the first is higher: 0.0711 for the first, -0.129 for the second.

Compared with AGCGCAGG, CAAAAAGG is lower in “PBM E-score” value: 0.169 for the first, -0.203 for the second.

Compared with AATTTCTC, GCCCGGAC is higher in “PBM E-score” value: 0.121 for the first, 0.406 for the second.

Compared with CCCGGGAG, CCCCGGAG is higher in “PBM E-score” value: 0.294 for the first, 0.48 for the second.

First: CCCCGGTA
Second: CCCCGGAC
The “PBM E-score” value of the first is lower: 0.329 for the first, 0.388 for the second.

Compared with GCCCGGCC, GCCCGGGC is higher in “PBM E-score” value: 0.32 for the first, 0.356 for the second.

Going from CCCCGGCA to CCCCGGTC, the “PBM E-score” value rises from 0.318 to 0.368.

First: CCCCGGCG
Second: CCCCGGCC
The “PBM E-score” value of the first is higher: 0.348 for the first, 0.287 for the second.

First: CCCCGGAA
Second: AAACCAGC
The “PBM E-score” value of the first is higher: 0.406 for the first, 0.0107 for the second.

Going from AGTGAGCC to TACTTTAA, the “PBM E-score” value rises from -0.162 to -0.122.

First: TCGGGTCA
Second: AGCAGCCA
The “PBM E-score” value of the first is higher: 0.232 for the first, -0.259 for the second.

Compared with CCCAGTCC, CTATAAAG is higher in “PBM E-score” value: -0.0128 for the first, 0.0306 for the second.

Going from GAACCAGC to GCCCGGGA, the “PBM E-score” value rises from -0.126 to 0.341.

Compared with ACCCGGAG, ACCCGGAT is lower in “PBM E-score” value: 0.46 for the first, 0.238 for the second.

First: ACCCGGCG
Second: GCCCGGAA
The “PBM E-score” value of the first is lower: 0.258 for the first, 0.423 for the second.

Going from GCCCGGTA to AGCTCACC, the “PBM E-score” value falls from 0.26 to -0.00625.

First: ATGCCGAC
Second: CTTCCGAA
The “PBM E-score” value of the first is lower: 0.318 for the first, 0.371 for the second.

Going from ATGCCGAG to ATTCCAAG, the “PBM E-score” value falls from 0.213 to -0.077.

Compared with ATTCCGAC, ATTCCGAG is lower in “PBM E-score” value: 0.451 for the first, 0.445 for the second.

First: GTTCCGAA
Second: ATTCCGAA
The “PBM E-score” value of the first is lower: 0.373 for the first, 0.456 for the second.

Compared with CTTCCGAC, GTGCAACA is lower in “PBM E-score” value: 0.273 for the first, -0.184 for the second.

First: ACATTCCG
Second: AGGGTTAG
The “PBM E-score” value of the first is higher: 0.332 for the first, -0.249 for the second.

Going from ATATGATA to AAGATTCT, the “PBM E-score” value falls from 0.0821 to -0.242.

Going from CCCACCGC to AACACCGG, the “PBM E-score” value rises from 0.225 to 0.411.

Going from CACACCGG to CCCACCGG, the “PBM E-score” value rises from 0.283 to 0.41.

Going from AATACCGT to AATACCGG, the “PBM E-score” value rises from 0.211 to 0.416.

Going from AATACCGC to CCCACCGA, the “PBM E-score” value falls from 0.268 to 0.00192.

Compared with AACACCGC, ATAAATAT is lower in “PBM E-score” value: 0.27 for the first, 0.106 for the second.

First: GGTTCGTA
Second: CACTGTAC
The “PBM E-score” value of the first is higher: -0.0544 for the first, -0.378 for the second.

Compared with AAAGCGAC, GGCCGAAA is higher in “PBM E-score” value: 0.031 for the first, 0.254 for the second.

First: ATCCGAAA
Second: ATCCGAAG
The “PBM E-score” value of the first is higher: 0.368 for the first, 0.301 for the second.

Going from AACCGAAT to CTCCGAAG, the “PBM E-score” value rises from 0.133 to 0.479.

First: GTCCGAAA
Second: CACCGAAG
The “PBM E-score” value of the first is higher: 0.426 for the first, 0.167 for the second.

GACCGAAC was tested, and the “PBM E-score” value was 0.122.
